Here are results for eight compounds from PubChem BioAssay (Tox21).

Experiment [1] is described as follows: Nuclear factor erythroid 2-related factor 2/antioxidant responsive element (Nrf2/ARE) small molecule agonists: qHTS cell viability counter screen in human keratinocytes (AID 1919968; active means well fitted cell-killing curve with a large enough effect in the repeat runs; further: nearly all actives have a fitted effect of over 55% in size). Put shortly: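 CellTiter-Fluor fluorescence, read 1 h after reagent, gave viability in the same wells as the ARE-luciferase assay. KeratinoSens cells (1,500/well) had 23 h compound exposure at 37 C/5% CO2 following 5 h plating.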

The nature of experiment [2]: Nuclear factor erythroid 2-related factor 2/antioxidant responsive element (Nrf2/ARE) small molecule agonists: luciferase reporter gene qHTS assay in human keratinocytes (AID 1919969). Further: nearly all actives have a fitted effect of over 35% in size. Further: potency means the concentration at half of the fitted maximal effect. In general terms: A reporter such as luciferase makes a cellular process visible.
A short description of experiment [3]: G protein-coupled receptor (GPCR) small molecule agonists, calcium flux assay: HEK293 wild type cell line counter screen (AID 1920065). Put shortly: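 Calcium flux counter screen: compound added in agonist mode at 15 concentrations in triplicate to dye-loaded parental HEK293 cells. Fluorescence (480/540) read kinetically for 3 min; ATP served as positive control.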
In general terms: A change in cytosolic calcium serves as a functional read-out for many receptors and channels.

The nature of experiment [4]: p53 small molecule agonists, cell-based qHTS assay with human liver microsomes (AID 1963577).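 Further: p53 response element beta-lactamase reporter cells with liver microsomes plus NADPH.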 The procedure, abridged: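 Reporter activation was measured by LiveBLAzer fluorescence intensity in p53RE-bla cells, which had been exposed to compounds for 16 h at 37 C alongside 0.5 mg/mL human liver microsomes and 0.5 mg/mL NADPH (final concentrations).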
On the technique in general: qHTS replaces the single test concentration by a dilution series.

A short description of experiment [5]: p53 small molecule agonists, cell-based qHTS assay with rat liver microsomes (AID 1963578). Put shortly: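 Compound in DMSO added to p53RE-bla cells 5 h post-plating; rat microsomes/NADPH 0.5 mg/mL final; 16 h, 37 C; LiveBLAzer 2 h RT.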
Experiment [6] in a line: p53 small molecule agonists, cell-based qHTS assay with human liver microsomes: qHTS cell viability counter screen (AID 1963579). Further: nearly all actives have a fitted effect of over 45% in size. Put shortly:
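HLM-supplemented (0.5 mg/mL final) and NADPH-supplemented (0.5 mg/mL final) p53RE-bla cultures, 4,000 cells per well, were dosed with compounds in DMSO for 16 h at 37 C; luminescent ATP detection (CellTiter-Glo, 30 min, room temperature) quantified surviving cells.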

Experiment [7] can be described thus: p53 small molecule agonists, cell-based qHTS assay with rat liver microsomes: qHTS cell viability counter screen (AID 1963580). Further: nearly all actives have a fitted effect of over 45% in size. The procedure, abridged: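 Cytotoxicity counter screen: intracellular ATP measured by CellTiter-Glo luminescence in the same wells as the beta-lactamase reporter read, on HCT-116 p53RE-bla cells exposed 16 h at 37 C to compounds with rat liver microsomes and NADPH, each 0.5 mg/mL final.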

Experiment [8] in a line: p53 small molecule agonists, cell-based qHTS assay: qHTS cell viability counter screen (AID 1963581). Further: nearly all actives have a fitted effect of over 45% in size. The procedure, abridged:
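Counter screen read by CellTiter-Glo luminescence (ATP content, 30 min at room temperature), run in the same wells as the beta-lactamase reporter read. HCT-116 p53RE-bla cells saw compounds for 16 h at 37 C.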

The target in experiment [9] is 5-hydroxytryptamine receptor 2A (Homo sapiens) (UniProt P28223). Briefly: 5-hydroxytryptamine receptor 2A (HTR2A) small molecule antagonists, cell-based qHTS assay (AID 1963586). Further: nearly all actives have a fitted effect of over 45% in size. Put shortly: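 CHO cells stably expressing human HTR2A were plated for 18 h at 37 C, then loaded with calcium dye for 1 h. Compounds were preincubated 5 min at room temperature before DOI (4 nM solution) was added. Kinetic fluorescence was read for 3 min.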
Sequence of 5-hydroxytryptamine receptor 2A (Homo sapiens) (P28223 whole entry, looked up): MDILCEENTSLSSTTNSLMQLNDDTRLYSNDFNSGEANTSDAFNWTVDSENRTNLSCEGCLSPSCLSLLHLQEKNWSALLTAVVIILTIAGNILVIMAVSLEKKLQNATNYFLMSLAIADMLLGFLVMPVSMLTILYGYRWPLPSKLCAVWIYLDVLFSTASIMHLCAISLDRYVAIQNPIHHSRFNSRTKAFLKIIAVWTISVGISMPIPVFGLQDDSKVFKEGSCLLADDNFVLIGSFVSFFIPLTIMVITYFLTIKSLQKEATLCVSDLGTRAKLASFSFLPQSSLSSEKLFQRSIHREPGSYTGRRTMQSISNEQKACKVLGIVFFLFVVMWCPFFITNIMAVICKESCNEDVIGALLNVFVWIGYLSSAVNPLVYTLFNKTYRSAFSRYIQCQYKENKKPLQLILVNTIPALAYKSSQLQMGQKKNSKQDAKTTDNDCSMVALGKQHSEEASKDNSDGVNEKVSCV

The target is the same in experiment [10]. Nature of the experiment: 5-hydroxytryptamine receptor 2A (HTR2A) small molecule agonists, cell-based qHTS assay (AID 1963587). Further: nearly all actives have a fitted effect of over 30% in size. Put shortly:
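CHO cells stably expressing human HTR2A, plated 18 h, loaded with calcium dye 1 h at 37 C. Agonist mode: compounds added and intracellular calcium fluorescence recorded kinetically for 2 min at 1 sec intervals.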

The target of experiment [11] is Muscarinic acetylcholine receptor M1 (Homo sapiens) (UniProt P11229). Briefly: Cholinergic receptor muscarinic 1 (CHRM1) small molecule antagonists, cell-based qHTS assay (AID 1963588). Further: nearly all actives have a fitted effect of over 40% in size. Further: potency means the concentration at half of the fitted maximal effect. Put shortly: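 Compounds were tested at 15 concentrations in three independent runs. Dye-loaded CHRM1-CHO cells were exposed 5 min at room temperature before stimulation by acetylcholine added at 50nM. Intracellular calcium was read kinetically on FDSS for 3 min.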
Sequence of Muscarinic acetylcholine receptor M1 (Homo sapiens) (P11229 whole entry, looked up): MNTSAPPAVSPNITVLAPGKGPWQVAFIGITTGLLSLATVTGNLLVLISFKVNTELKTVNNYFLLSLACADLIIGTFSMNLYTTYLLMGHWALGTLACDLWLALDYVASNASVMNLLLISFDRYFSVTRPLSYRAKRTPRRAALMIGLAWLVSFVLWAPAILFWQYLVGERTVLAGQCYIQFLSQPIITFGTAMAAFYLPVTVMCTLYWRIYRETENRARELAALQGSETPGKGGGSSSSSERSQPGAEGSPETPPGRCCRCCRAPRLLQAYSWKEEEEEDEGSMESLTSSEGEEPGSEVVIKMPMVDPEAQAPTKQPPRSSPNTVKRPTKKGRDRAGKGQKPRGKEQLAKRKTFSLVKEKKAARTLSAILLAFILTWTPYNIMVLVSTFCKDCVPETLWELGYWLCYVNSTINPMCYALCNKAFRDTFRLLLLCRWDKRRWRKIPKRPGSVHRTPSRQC

For experiment [12] the target is unchanged. Nature of the experiment: Cholinergic receptor muscarinic 1 (CHRM1) small molecule agonists, cell-based qHTS assay (AID 1963589). Further: nearly all actives have a fitted effect of over 35% in size. The procedure, abridged: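 Agonist-mode calcium-flux screen: compounds at 15 concentrations, three independent runs, were pin-transferred onto dye-loaded human CHRM1-CHO cells. Fluorescence was then recorded kinetically every second over minutes.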

A short description of experiment [13]: cAMP Responsive Elements (CRE) small molecule agonists, cell-based qHTS assay (AID 1963590). The procedure, abridged: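 Agonist mode: compound added to CRE-bla HEK 293T cells (2,000/well, 18 h after plating) for 3 h at 37 C/5% CO2. Reporter activity detected via FRET beta-lactamase substrate, 2 h room-temperature loading.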
The target in experiment [14] is Beta-2 adrenergic receptor (Homo sapiens) (UniProt P07550). Briefly: Adrenergic beta2 receptor (ADRB2) small molecule antagonists, cell-based qHTS assay (AID 1963592). Further: series mostly up to about 92 µM; nearly all actives have a fitted effect of over 50% in size. Put shortly: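 Assay format: CHO-ADRB2 cells, 18-20hr seeding at 37C/5% CO2, then compound plus 1nM isoproterenol agonist mix for 0.5hr RT. Homogeneous time-resolved fluorescence cAMP detection after 1hr, expressed as 665/615 nm ratio.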
Sequence of Beta-2 adrenergic receptor (Homo sapiens) (P07550 whole entry, looked up): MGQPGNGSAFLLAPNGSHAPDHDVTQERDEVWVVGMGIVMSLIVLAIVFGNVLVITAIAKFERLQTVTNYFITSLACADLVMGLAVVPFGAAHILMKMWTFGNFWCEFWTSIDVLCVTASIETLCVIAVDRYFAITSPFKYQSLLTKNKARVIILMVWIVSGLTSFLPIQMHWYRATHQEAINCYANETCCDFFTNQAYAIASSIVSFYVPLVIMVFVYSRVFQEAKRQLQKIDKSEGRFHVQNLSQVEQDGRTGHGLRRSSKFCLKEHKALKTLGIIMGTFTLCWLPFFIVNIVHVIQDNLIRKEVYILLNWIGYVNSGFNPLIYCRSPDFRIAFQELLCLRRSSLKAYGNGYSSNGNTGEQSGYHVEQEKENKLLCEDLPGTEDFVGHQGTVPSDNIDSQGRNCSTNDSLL

Experiment [15] has as its target D(2) dopamine receptor (Homo sapiens) (UniProt P14416). Nature of the experiment: Dopamine D2 receptor (DRD2) small molecule agonists, cell-based qHTS assay (AID 1963594). Further: nearly all actives have a fitted effect of over 35% in size. Put shortly:
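HEK293 cells stably expressing human DRD2, pre-treated with PDE inhibitor Ro20-1724 (0.1 mM final) and compound 10 min at room temperature, then stimulated with NKH477 (200nM […]) for 30 min. cAMP read by HTRF (665/620 nm).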

The target is the same in experiment [16]. Nature of the experiment: Dopamine D2 receptor (DRD2) small molecule antagonists, cell-based qHTS assay (AID 1963595; active means well fitted inhibition curve with a large enough effect in the signal ratio in the repeat runs, with a control signal flat; the % refers to the signal ratio). The procedure, abridged: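 Antagonist mode in DRD2-HEK293 cells: after compound addition with 0.1 mM Ro20-1724, cells received quinpirole (12 nM) and NKH477 (200 nM) for 30 min at room temperature; HTRF cAMP read after 1 h detection.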

Experiment [17] can be described thus: p53 small molecule agonists, cell-based qHTS assay (AID 1963582; active means well fitted activation curve with a large enough effect in the signal ratio in the repeat runs, not every such curve was filed as active; the % refers to the signal ratio). The procedure, abridged: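 Read-out is beta-lactamase FRET fluorescence after 2 h at room temperature with LiveBLAzer B/G substrate. p53 response element-bla cells were treated 16 h at 37 C with compounds in DMSO, added 5 h after seeding.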
Experiment [18] is described as follows: cAMP Responsive Elements (CRE) small molecule antagonists, cell-based qHTS assay (AID 1963591; active means well fitted inhibition curve with a large enough effect in the signal ratio in the repeat runs, not every such curve was filed as active; the % refers to the signal ratio). The procedure, abridged: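 Antagonist mode: compounds are added alongside the adenylyl cyclase activator NKH477 (0.25 uM final) to CRE-bla HEK293T cells for 3 h. LiveBLAzer FRET substrate, 2 h at room temperature, reports bla expression.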
Experiment [19] concerns the target Beta-2 adrenergic receptor (Homo sapiens) (UniProt P07550). Nature of the experiment: Adrenergic beta2 receptor (ADRB2) small molecule agonists, cell-based qHTS assay (AID 1963593).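 Further: CHO cells stably overexpressing human ADRB2.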 Put shortly: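 CHO cells stably over-expressing ADRB2 were plated overnight at 37C, then dosed with compounds plus a stimulation mix containing 100uM IBMX and 25uM Ro-20-1724 for 0.5hr at room temperature. cAMP was measured by HTRF competition, 1hr.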

Unmarked numbers belong to inactive results. Records with an inconclusive call do not appear. Calls of active or inactive are those of the source. Unless noted, the call rests on the fitted dose curve.
On the % scale 0 is the no-effect control and ±100 the full control effect.

Sequence of D(2) dopamine receptor (Homo sapiens) (P14416 whole entry, looked up): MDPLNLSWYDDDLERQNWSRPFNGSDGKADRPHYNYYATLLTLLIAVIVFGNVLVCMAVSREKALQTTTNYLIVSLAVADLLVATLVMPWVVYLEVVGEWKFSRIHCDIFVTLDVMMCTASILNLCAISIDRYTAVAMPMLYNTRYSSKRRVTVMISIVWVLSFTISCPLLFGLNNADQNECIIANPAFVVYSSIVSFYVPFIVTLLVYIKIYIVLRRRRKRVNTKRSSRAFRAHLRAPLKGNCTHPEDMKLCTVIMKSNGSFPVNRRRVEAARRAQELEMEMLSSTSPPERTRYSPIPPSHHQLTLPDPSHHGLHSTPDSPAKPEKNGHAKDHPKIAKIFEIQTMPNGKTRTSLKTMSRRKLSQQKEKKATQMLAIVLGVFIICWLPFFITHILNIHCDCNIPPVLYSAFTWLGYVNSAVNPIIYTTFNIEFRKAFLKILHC

Turning to `Cc1c([N+](=O)[O-])cc2c(c1[N+](=O)[O-])C(C)(C)CC2(C)C`, the Potency entry in experiment [1], in experiment [3], in [4], in experiment [5], in experiment [6] and in [7] was “inactive” each time. Besides, the Potency result in [8], in [9], in experiment [10], in experiment [11], in experiment [12] and in experiment [13] was “inactive” throughout. The Potency entry in [14], in experiment [15] and in experiment [16] was “inactive” each time. Moreover, the Potency in experiment [2] is 48.6 µM (active).
Regarding `CC(C)(COCC1CO1)COCC1CO1` (stereo unspecified), the Potency entry in experiment [1], in [3], in [4], in experiment [5], in [6] and in experiment [8] was “inactive” throughout. For the same compound, the Potency entry in [17], in [9], in experiment [10], in experiment [11], in experiment [13] and in [18] was “inactive” each time. Also, the Potency result in experiment [14], in experiment [19], in [15] and in [16] was “inactive” each time. Moreover, in experiment [2], the Potency is 68.6 µM (active).
As to `c1csc(-c2ccc(-c3cccs3)s2)c1`, the Potency result in experiment [1], in experiment [3], in experiment [6], in [7], in experiment [8] and in experiment [9] was “inactive” each time. The Potency result in experiment [10], in experiment [11], in experiment [12], in [14] and in experiment [19] was “inactive” throughout. For the same compound, the Potency in experiment [2] was 8.63 µM (active).
For the compound `CCCN1CCC[C@@H]2Cc3[nH]ncc3C[C@H]21`, the Potency result in experiment [1], in experiment [2], in [3], in [4], in experiment [5] and in experiment [6] was “inactive” in each case. The Potency entry in [7], in experiment [8], in experiment [17], in [11], in experiment [12] and in experiment [13] was “inactive” each time. For the same compound, the Potency entry in [18] and in experiment [19] was “inactive” in each case.
Turning to `CC(CC(C#N)(c1ccccc1)c1ccccc1)N(C)C` (stereo unspecified), the Potency entry in [1], in experiment [2], in experiment [3], in experiment [4], in [5] and in experiment [6] was “inactive” throughout. In addition, the Potency entry in experiment [7], in [8], in experiment [17], in experiment [10], in [12] and in experiment [13] was “inactive” in each case. Besides, the Potency entry in experiment [18], in [14] and in [15] was “inactive” throughout. For the same compound, the Potency in experiment [11] is 0.0105 µM (active).
Take `COc1cccc([C@@]2(O)CCCC[C@@H]2CN(C)C)c1`: the Potency result in experiment [1], in experiment [2], in experiment [3], in experiment [4], in experiment [5] and in experiment [6] was “inactive” in each case. Further, the Potency result in experiment [7], in experiment [17], in [13], in experiment [18], in experiment [14] and in experiment [19] was “inactive” throughout. Further, the Potency result in experiment [15] and in [16] was “inactive” each time.
As for `CC(=O)OCC1=C(C(=O)O)N2C(=O)[C@@H](N)[C@H]2SC1`, the results for the activity change, negative = cytotoxicity in [1], in experiment [6] and in [7] were 3.02% [at 19 µM], -9.53% [at 13.5 µM] and 0.524% [at 13.5 µM], respectively. Also, the activity, positive = activation in [2] was -4.57% [at 19 µM]. The activation in [3] is 1.18% [at 11.8 µM]; in experiment [4], 8.26% [at 13.5 µM]; in experiment [5] it was 0.252% [at 13.6 µM]; in experiment [17], 1.4% [at 13.5 µM]; in experiment [10], 1.54% [at 15.9 µM]; in experiment [12], 0.141% [at 15.8 µM]. The figures for the activation in [13], in [19] and in [15] were -2.32% [at 19 µM], 15.1% [at 19 µM] and 5.76% [at 19 µM], respectively. For the same compound, the activity, negative = inhibition in experiment [9] is 10.6% [at 12.7 µM]; in experiment [11] it was 7.63% [at 12.6 µM]. Further, the activity change, negative = inhibition in [18] was -7.18% [at 18.9 µM]; in experiment [14] it was -0.292% [at 19 µM]; in experiment [16] it was 7.52% [at 18.9 µM].
With `CCCCC(CC)COP(=O)(Oc1ccccc1)Oc1ccccc1` (stereo unspecified), the Potency entry in [1], in experiment [3], in experiment [6], in [7], in [8] and in experiment [9] was “inactive” throughout. Moreover, the Potency result in [10], in experiment [11], in [12], in [14], in [19] and in experiment [15] was “inactive” in each case. Moreover, the Potency result in experiment [16] is “inactive”. In [2], the Potency is 30.6 µM (active).
